Screening data deposited in PubChem BioAssay by National Center for Advancing Translational Sciences (NCATS).
S-ASM inh – blocks human secretory acid sphingomyelinase. P17405. placental ASM, HMU-PC fluorogenic substrate, 60 min. Potency, µM (highest dose often 57.5 µM), for inactives: at the highest dose activity change, negative = inhibition, actives largely listed as inhibitors. 340,000 compounds, 0.006% hits. AID 504937; further: potency means the concentration at half of the fitted maximal effect
Target sequence (P17405 47-631 limits assumed): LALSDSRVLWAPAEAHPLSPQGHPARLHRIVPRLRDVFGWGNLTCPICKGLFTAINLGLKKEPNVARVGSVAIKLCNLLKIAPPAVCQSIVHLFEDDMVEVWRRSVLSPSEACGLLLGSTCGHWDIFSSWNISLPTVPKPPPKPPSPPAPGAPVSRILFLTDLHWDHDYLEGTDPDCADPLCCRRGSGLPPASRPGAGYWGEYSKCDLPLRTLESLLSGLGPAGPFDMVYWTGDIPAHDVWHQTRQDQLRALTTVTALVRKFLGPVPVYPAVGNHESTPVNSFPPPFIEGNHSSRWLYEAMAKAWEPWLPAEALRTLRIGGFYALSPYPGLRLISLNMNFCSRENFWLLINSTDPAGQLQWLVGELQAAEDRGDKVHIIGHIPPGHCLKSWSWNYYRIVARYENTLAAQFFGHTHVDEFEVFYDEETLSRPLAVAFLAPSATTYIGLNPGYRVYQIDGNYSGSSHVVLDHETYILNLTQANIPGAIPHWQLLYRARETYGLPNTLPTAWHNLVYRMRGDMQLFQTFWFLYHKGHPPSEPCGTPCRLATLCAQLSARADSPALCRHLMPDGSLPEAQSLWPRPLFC
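qHTS format. ASM enzyme prepared from human placenta hydrolyses the fluorogenic substrate HMU-PC0 (9 uM final) over 60 min at 37 °C after a 10 min compound preincubation.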
HepG2 tox – kills HepG2 cells in TGF-b inhibitor counter-screen; 410,000 compounds, 0.76% hits; AID 588856; HepG2 CAGA-GFP viability, ATP luminescence, 18 h; Potency, µM (doses to about 46.1 µM), for the others: at the highest dose activity change, negative = cytotoxicity, hits mostly cytotoxic; further: potency means the concentration at half of the fitted maximal effect
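CellTiter-Glo luminescence gave cytotoxicity after 18 hours at 37 degrees C. The cells were HepG2 CAGA-GFP in 1% FBS DMEM, stimulated with 500 pg/mL TGF-beta after compound addition. %Activity was normalised to no-cell wells (complete cell-killing) and DMSO (no toxicity), and curves were fitted and classified.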
DT40 TDP1 no CPT – qHTS for Inhibitors of human tyrosyl-DNA phosphodiesterase 1 (TDP1): qHTS in cells in absence of CPT. DT40 Tdp1-/- hTDP1 cells, no CPT, ATP luminescence, 48 h. Potency, µM (highest dose often 46.2 µM), inactives show at the top dose activity change, negative = growth inhibition, most hits filed as inhibitors. 420,000 compounds, 15% hits; further: potency means the concentration at half of the fitted maximal effect; on the % scale 0 is the no-effect control and ±100 the full control effect; nearly all actives have a fitted effect of over 55% in size
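Readout: luminescence from CellTiter-Glo after 30 min in the dark at RT. Cells: DT40 Tdp1-/- with stable hTDP1, 400/well. Exposure: compounds alone, ≥48 hr, 37 °C.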
TDP1 cell CPT – growth inhibition of DT40 Tdp1-/-;hTDP1 cells with camptothecin (screen for TDP1 inhibitors) | chicken DT40 Tdp1-/-;hTDP1 cells + 20 nM CPT, ATP luminescence, 48 h | Potency, µM (series often up to 46.2 µM), for inactives: at the highest dose activity change, negative = growth inhibition, usual class: inhibitors | 420,000 compounds, 12% hits; further: potency means the concentration at half of the fitted maximal effect; on the % scale 0 is the no-effect control and ±100 the full control effect; nearly all actives have a fitted effect of over 55% in size
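Cell growth measured by CellTiter-Glo luminescence after a minimum 48 h, 37 C compound exposure with 20 nM CPT in Tdp1-knockout DT40 cells stably expressing hTDP1, seeded 400/well; qHTS titration format.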
IL-1B inflam inh – blocks inflammasome-driven IL-1 beta release | THP-1 LPS/ATP IL-1B secretion, AlphaLISA, 16 h; active compounds read low | activity change, % at 57.5 µM | 360,000 compounds, 4.7% hits | AID 743279; in the data active means activity change below about -50%; inconclusive means mostly about -30% to -49%; further: on the % scale 0 is the no-effect control and ±100 the full control effect
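THP-1 cells pretreated 1 hr with compounds (up to 57.5 uM final), then stimulated with LPS (250 ng/mL final) plus ATP (1.25 mM final); secreted IL-1B measured by AlphaLISA after 16 hr, decreased signal indicating inhibition.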
TGFb SMAD3 inh – blocks TGF-b signaling. HepG2 CAGA-GFP TGF-b/SMAD3 reporter, GFP fluorescence, 18 h; TGF-beta stimulated, 500 pg/mL final. Potency, µM (doses to about 46.1 µM), for inactives: at the top dose activity, negative = inhibition, usual class: inhibitors. 410,000 compounds, 1.2% hits. AID 588855; further: potency means the concentration at half of the fitted maximal effect; on the % scale 0 is the no-effect control and ±100 the full control effect; nearly all actives have a fitted effect of over 65% in size
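Smad-responsive CAGA-GFP expression was quantified in HEPG2 cells exposed to compounds and 500 pg/mL final TGF-beta for 18 h at 37 degrees C; unstimulated wells defined full inhibition.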
Starred values were filed as active, the others as inactive; ? = inconclusive; / = no result given; [ ] = another dose, or the depositor's remark. In the library only some 19% were active in any assay of this set; here they are far more common. Unless noted, the call rests on the fitted dose curve; in most records, active means well fitted curve in the direction sought with a large enough effect; inconclusive means small, poorly fitted or top-dose-only effect, or another doubt; inactive means no such curve, though single readings can be large; an effect the other way counts as inactive or inconclusive.

SMILES | S-ASM inh | HepG2 tox | DT40 TDP1 no CPT | TDP1 cell CPT | IL-1B inflam inh | TGFb SMAD3 inh
O=C(Nc1cc(Sc2nc3ccccc3s2)cc([N+](=O)[O-])c1)c1ccccc1F | -15% | -2% | ? | 21µM* | 33 | 0%
O=c1c(N2CCN(c3ccccc3)CC2)csc2ccc(Cl)cc12 | / | -6% | ? | ? | / | 0%
CC1CC(=O)NN1C(=O)c1ccccc1 (stereo unspecified) | 3% | 14% | -19% | -3% | -2 | -19%
COc1ccc2c(c1)NC(c1ccc(N(C)C)cc1)c1cccn1-2 (stereo unspecified) | 357% | -33% | 15µM* | ? | 25 | -26%
COc1ccc(N2CCN(C(=O)c3ccc(-c4nc5ccccc5s4)o3)CC2)cc1 | -11% | -16% | 12µM* | 16µM* | 44 | -1%
c1ccc(C[C@H]2CN=C(Nc3ccccc3)N2CC2CCC2)cc1 | 8% | -12% | ? | ? | -9 | 7%
C=CCOc1ccc(/C=C/C(=O)OCC(=O)N(C)C2CCS(=O)(=O)C2)cc1 (stereo unspecified) | -1% | -14% | 6% | -8% | 0 | 4%
Cc1ccc(NC(=O)c2ccc(NCCCN3CCC(C)CC3)c([N+](=O)[O-])c2)c(C)c1 | -10% | -44% | 16µM* | ? | ? | ?
COc1ccc(OC)c(/C=C/C(=O)Nc2ccc(C(=O)OCCC(C)C)cc2)c1 | / | -22% | 18µM* | 18µM* | / | -3%
COC(=O)c1cc(NC(=O)CCc2c(C)nc3cc(-c4ccccc4)nn3c2C)cc(C(=O)OC)c1 | / | -10% | 1% | 7% | / | ?
Cc1cn(C2CC3OCC(NC(=O)C(NC(=O)OC(C)(C)C)C(C)OCc4ccccc4)C3O2)c(=O)[nH]c1=O (stereo unspecified) | / | 4% | / | / | / | -23%
O=C(NCCN1CCN(c2ccccc2F)CC1)c1cccn2c(=O)c3ccccc3nc12 | 29% | 0% | 16µM* | ? | 8 | 19%
COC(=O)c1sc(NC(=O)CSc2nnnn2C)nc1C | -2% | -7% | -10% | -8% | -6 | 30%
COC(=O)c1ccc(COc2ccccc2/C=C(\C#N)C(=O)Nc2ccc(C)cc2)cc1 | -1% | -2% | 5.2µM* | 6.5µM* | 12 | 19%
O=C(N/N=C/c1cccs1)c1cc(-c2ccc3ccccc3c2)n[nH]1 | -7% | -41% | 21µM* | ? | ? | ?
Cc1ccc2nc(-c3ccc(C)o3)c(NC3CCCC3)n2c1 | / | / | 13µM* | 11µM* | / | /
Cc1ccc(S(=O)(=O)c2c(C)nn(-c3ccccc3)c2OC(=O)c2ccccc2F)cc1 | / | 3% | ? | -15% | / | 16%
CCOc1cc2sc(N3CCC(C(=O)Nc4cc(C)cc(C)c4)CC3)nc2cc1Br | / | 9% | -54% | 21µM* | / | -13%
CCCCC(CC)CNC(=O)c1cc2ccccc2c(=O)o1 (stereo unspecified) | -1% | -9% | ? | -5% | 2 | -7%
CC(C)CC1Nc2ncnc(N3CCN(c4ccccc4)CC3)c2N(Cc2ccc(Cl)cc2)C1=O (stereo unspecified) | 2% | -4% | 18µM* | ? | -30 | 3%
CC/C(=C\c1ccccc1)c1cccc2oc3ccccc3c12 | / | -35% | ? | ? | / | ?
COc1ccc(N2CC(C(=O)N/N=C/c3ccc(C)cc3)CC2=O)cc1 (stereo unspecified) | 0% | 3% | 1.6µM* | 1.3µM* | 57 | -25%
CC1CCN(C(=O)COC(=O)CNC(=O)C23CC4CC(CC(C4)C2)C3)CC1 | 1% | 4% | 1% | 3% | 0 | 5%
CC(C)Cn1c(N)c(C(=O)COC(=O)c2cc(F)cc(F)c2)c(=O)n(C)c1=O | 0% | 9% | ? | -25% | 23 | 0%
